Experimental data: the supplement of paper PMC7556523

System: Sporothrix brasiliensis CBS 133006
Assay: growth inhibition relative to untreated control; higher = more growth inhibition (more antifungal activity), active = 80 or more; extreme values may be limits of the assay
Settings: 1 µM; 48 h
In short: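 Library compounds at a final 1 μM were incubated with yeast-form cells of the reference isolates (1 x 10^5 CFU/ml) for 48 h at 35°C in 5% CO2. Growth was judged by inverted light microscopy and measured spectrophotometrically in quadruplicate runs. Values give percent growth inhibition relative to untreated cells.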

| Compound | growth inhibition |
| --- | --- |
| CN(C)CCNC(=O)N1CCCN(c2ncnc3cc(-c4ccccc4)sc23)CC1 | 10.5% (inactive) |
| c1coc(CNc2nc(N3CCCCC3)nc3ccccc23)c1 | 4.25% (inactive) |
| CN(C(=O)c1cc2c(-c3cncnc3)cccc2[nH]1)c1ccccc1 | 8.25% (inactive) |
| Cc1cc(C(=O)Nc2cnn(Cc3ccc(Cl)cc3Cl)c2)no1 | 5.75% (inactive) |
| Cc1ccc(-c2cc(C(=O)Nc3cccnc3)c3cc(Br)ccc3n2)cc1 | 25.2% (inactive) |
| Clc1ccc(-n2cc(COc3ccnc4ccccc34)nn2)cc1 | 13.5% (inactive) |
| COc1ccc(-c2nnc3ccc(-c4cccc(C(C)C)c4)cn23)cc1OC | 17% (inactive) |
| Cc1nc2ccccn2c1C(=O)NCc1ccc(Cl)cc1 | 14% (inactive) |
| COc1ccc(C2(C(=O)Nc3ccc(Br)cc3)CCCC2)cc1 | 59.8% (inactive) |
| O=C(Nc1ccccc1)c1ccc(-c2cc3ccncc3cc2OC2CCNCC2)s1 | 8.75% (inactive) |
| N=C(N)c1ccc(OCCCCCOc2ccc(C(=N)N)cc2)cc1 | 93.5% (active) |
| COc1ccc2nc(C)cc(OCC(=O)Nc3ccccc3OC)c2c1 | 6% (inactive) |
| O=C(Nc1ccccc1-c1nc2c(C(=O)O)cccc2o1)c1ccccc1 | 1% (inactive) |
| O=C(NC1CC1)c1ccc(CSCc2ccccc2Cl)o1 | 6.25% (inactive) |
| O=C1Nc2ccc(Br)cc2C12NCCc1c2[nH]c2ccccc12 (stereo not drawn) | 18.8% (inactive) |
| CCOc1ccc2cc(-c3nn(C(C)(C)C)c(N)c3C(N)=O)cnc2c1 | 0% (inactive) |
| CC1=Nc2ccc(Cl)cc2C(O)(c2ccc(C)cc2)N1CCN1CCCCC1 (stereo not drawn) | 12.2% (inactive) |
| N#CCN(CCCCN1CCN(c2ccc(F)cc2)CC1)C(=O)OCc1ccccc1 | 11.2% (inactive) |
| COc1cc(C2=NCCN2)ccc1-n1cc(-c2cccc(C3=NCCN3)c2)nn1 | 18.5% (inactive) |

| Compound | growth inhibition |
| --- | --- |
| Cc1cc(C)cc(COc2ccc3c(C)c(CCC(=O)O)c(=O)oc3c2C)c1 | 3.75% (inactive) |
| Clc1ccc(Cl)c(CO[C@H]2CCCC[C@@H]2n2ccnc2)c1 | 18% (inactive) |
| O=C(c1ccc(NCCO)cc1)C1C[C@H]1c1ccc(Cl)cc1 (stereo partly drawn) | 2% (inactive) |
| O=C(C1CCN(c2nnc(-n3cccc3)s2)CC1)N1CCC(Cc2ccccc2)CC1 | 7.5% (inactive) |
| CC(=O)NC[C@@H]1CN(c2ccc(N3CCOCC3)c(F)c2)C(=O)O1 | 1.75% (inactive) |
| Cc1cc(C)n(-c2ccc(NC(=O)C3CCN(Cc4cnc(C)s4)CC3)cc2)n1 | 5.5% (inactive) |
| Brc1c(-c2ccc3c(c2)OCO3)nc2ncccn12 | 19.5% (inactive) |
| O=C(C1CCN(c2cc(-n3cccc3)ncn2)CC1)N1CCc2ccccc2C1 | 6% (inactive) |
| Clc1cccc(C(c2ccc(CN3CCNCC3)cc2)n2ccnc2)c1 (stereo not drawn) | 3% (inactive) |
| N=C(N)Nc1ccc(-c2ccc(-c3ccc(NC(=N)N)cc3Cl)o2)c(Cl)c1 | 19.8% (inactive) |
| COc1cccc(OC)c1C(=O)Nc1ccc(Cl)c(-c2nc3ccccc3s2)c1 | 7.75% (inactive) |
| COc1ccc(Oc2ccc([C@@H](C)N(C)c3ncc4c(N)nc(N)nc4n3)cc2)cc1 | 5.75% (inactive) |
| Nc1nccc2ccc(-c3ccc4nccn4c3)cc12 | 5.5% (inactive) |
| CCc1cc(=O)n(C)c(SC(C)C(=O)Nc2ccc(F)cc2)n1 (stereo not drawn) | 9.25% (inactive) |
| c1ccc(-c2cc(N3CCCCC3)c3ccccc3n2)nc1 | 35.2% (inactive) |
| Cc1cc(Cl)c(S(=O)(=O)N2CCCC2)cc1OCC(=O)NC1CCCCC1 | 8% (inactive) |
| Cc1cc(O)nc(-n2nc(C)cc2C)n1 | 4.75% (inactive) |
| CCC(Sc1nc2ccccc2o1)C(=O)Nc1nnc(C)s1 (stereo not drawn) | 16% (inactive) |
| COC(=O)Nc1nc2cc(C(=O)c3ccccc3)ccc2[nH]1 | 3.75% (inactive) |
